PubChem BioAssay AID489043 (National Center for Advancing Translational Sciences (NCATS), 2010)
Results filed as inconclusive are left out. Unmarked numbers belong to inactive results. Activity calls are given as the source filed them. Calls follow the shape of the dose curve; as a rule, active = well fitted activation curve with a large enough effect; inconclusive = small, poorly fitted or top-dose-only effect; inactive = flat fitted curve, though single readings scatter.

molecular target: Relaxin receptor 2 (Homo sapiens) (UniProt Q8WXD0); assay: qHTS Assay for Agonists of the Relaxin Receptor RXFP1: RXFP2 Hit Validation; conditions: HEK293 RXFP2 cAMP TR-FRET, 30 min; series mostly up to 44.7 µM; activation: at the top concentration; also: nearly all actives have a fitted effect of over 65% in size
Sequence (Q8WXD0 whole entry, looked up): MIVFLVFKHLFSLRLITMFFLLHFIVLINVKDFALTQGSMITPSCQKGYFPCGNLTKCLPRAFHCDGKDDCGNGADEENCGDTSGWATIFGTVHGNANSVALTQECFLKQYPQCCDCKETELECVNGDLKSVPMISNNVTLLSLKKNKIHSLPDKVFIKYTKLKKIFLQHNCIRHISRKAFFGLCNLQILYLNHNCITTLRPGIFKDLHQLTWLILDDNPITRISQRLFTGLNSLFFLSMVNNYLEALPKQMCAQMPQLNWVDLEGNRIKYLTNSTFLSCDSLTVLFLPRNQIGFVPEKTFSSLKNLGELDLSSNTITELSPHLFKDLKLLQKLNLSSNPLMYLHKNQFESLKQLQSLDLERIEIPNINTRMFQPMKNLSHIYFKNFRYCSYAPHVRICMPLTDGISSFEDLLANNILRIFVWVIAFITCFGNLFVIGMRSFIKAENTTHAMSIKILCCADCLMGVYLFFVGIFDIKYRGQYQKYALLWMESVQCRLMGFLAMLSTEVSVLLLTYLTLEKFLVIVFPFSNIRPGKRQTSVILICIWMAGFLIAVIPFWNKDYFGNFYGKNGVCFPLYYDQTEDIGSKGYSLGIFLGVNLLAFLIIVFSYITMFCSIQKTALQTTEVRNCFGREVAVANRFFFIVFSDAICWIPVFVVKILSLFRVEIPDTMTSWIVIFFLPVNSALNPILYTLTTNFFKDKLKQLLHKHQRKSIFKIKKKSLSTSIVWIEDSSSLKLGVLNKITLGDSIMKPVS
Source text: NIH Chemical Genomics Center [NCGC] NIH Molecular Libraries Probe Production Centers Network [MLPCN] MLPCN Grant: R03 MH085705-01A1 Assay Submitter (PI): Alexander Agoulnik NCGC Assay Overview: The relaxin hormone is involved in the variety of biological functions in normal tissues and diseases. The role of relaxin is well-established in female reproduction and parturition, mammary gland and endometrial development, maintenance of myometrial quiescence during pregnancy. Relaxin signaling through its G protein-coupled receptor (GPCR) RXFP1 results in ECM remodeling through regulation of collagen deposition, cell invasiveness, proliferation and overall tissue homeostasis. […] Recombinant human relaxin (rhRlx) is currently being tested in clinical trials as a protective agent in congestive heart failure, in treating severe preeclampsia, and as an anti-fibrotic agent in systemic sclerosis. Upon relaxin binding RXFP1 activation leads to the activation of adenylate cyclase (AC) via Gs. cAMP will activate PKA, which phosphorylates many signaling proteins. Thus, detection of cAMP increase is an easy and reliable indication of relaxin receptor activation. To screen for agonists of the relaxin receptor, a HEK293T cell line stably transfected with RXFP1 was used. RXFP1 activation was assayed by changes in cAMP levels as detected with a time-resolved fluorescence energy transfer (TR-FRET) cAMP detection kit. This assay measures activation of a cell expressing RXFP2, another GPCR targeted by relaxin, to determine the selectivity of compounds for RXFP1.
NCGC Assay Protocol Summary: This is a cell-based assay for cAMP second messenger response to screen for agonists of the RXFP2 receptor. The assay was conducted in the presence of a PDE4 inhibitor (Ro 20174). The cells were lysed and the cAMP levels were measured with a TR-FRET cAMP kit. Presence of cAMP in the cell lysate disrupts binding between the cryptate-labeled anti-cAMP and d2-labeled cAMP pair, leading to a decrease in the TR-FRET signal. Data were normalized to the controls for basal activity (buffer only) and 100% activity (29 nM porcine relaxin). The EC50 values were determined from concentration-response data modeled with the standard Hill equation 1536-well assay protocol for the HEK293 RXFP2 cAMP assay: (1) Add 3 ul HEK293 RXFP2 cell culture. 2000 cells/well in DMEM/F12, 10% FBS, 1x Pen/Strep (dispensed offline with MultiDrop Combi). (2) Incubate 16-24 hr at 37C, 5% CO2. (3) Add 1 ul 400uM Ro20174 in DPBS, 0.05% BSA, 0.005% Tween 20. (3) Add 23 nl compounds in DMSO solution. Final concentration was 0.5 - 58 uM. (4) Incubate 30 min at 37C, 5% CO2. (5) Add 1 ul cAMP-d2 in lysis buffer (HTRF cAMP HiRange kit, CisBio). (6) Add 1 ul anti-cAMP antibody-cryptate in lysis buffer (HTRF cAMP HiRange kit, CisBio). […]
Potency is read from the fitted curve at half-maximal effect.

SMILES | Potency | activation
Nc1ncc2[nH]cnc2n1 | 17.4 µM (active) | 
CCNC(=O)[C@H]1O[C@@H](n2cnc3c(N)ncnc32)[C@H](O)[C@@H]1O | 0.974 µM (active) | 
O=C(O)c1sc2cc(Cl)ccc2c1Cl |  | 19.7%
CCC(Oc1cc(Cl)ccc1Cl)C(=O)N1CCC2(CC1)OCCO2 (centres undefined) |  | 2.36% [at 115 µM]
